Experimental data: paper PMC12864922, “TDP-43 directly inhibits mRNA accumulation in neurites through modulation of mRNA stability”
Over roughly 9,900 sequences, “r (bound/input frequency ratio)” has its median near 0.7; the highest 2% begin near 6.5. The sample holds the highest values, similar sequences and a random draw of the others, so the mix is not that of the screen.

B1: ENSMUSG00000022095.41|Fam160b2|101:105 (ssRNA)
RNA: GGGAGUUCUACAGUCCGACGAUCGCUUCGAUAUCCGCAUGCUAUGAGGUUUCAAGGAGGUGCUGGCUCCUAAGGCAGUGGUAUUCUUGGAGCCUUUUAGAGGAGCUAGAGGAUGGCCAGUGAGCGCCUAGAUGCUGCCCUGCAACACAUGCGUGACUAUCUCUGCUAUAUUGUGACCAGGGCCACAACAUGAGACAACUCCAGGGGCCAGGGAGAUGAACUGCUGUCUUUGAGGCUGGCUAAAAAAACAAUCCAGUCCAGAGAGAUGGGGAGGGGGGGAGCAAGAACCCUGUCUGUUACAUUACUCUUGCGGUCGCACUAGUGUGGAAUUCUCGGGUGUCAAGG
B2: ENSMUSG00000031028.396|Tub|202:206 (ssRNA)
RNA: GGGAGUUCUACAGUCCGACGAUCGCUUCGAUAUCCGCAUGCUAUUGACCACUGGCGCUGUGAACACAGGCUAAUGGACUUCAGAUACCAGGGCCCCGGGAUCACCUGGGUUAGCCUCUCCCACAGGAAGAUCCCUUACCCCUCAUCCCCUCUUCUUUUUGGUCCUUGGCUGGGUAGCAAAUUGGUGAGAAGAGCAGCCUAGUCUGUAAGAGUGCAGGGCAGCUGGAACCUUAGGCAGCUCCUCUCAUACCUACCGGCUCCACACCCUAACACUCUCCACCCUCUGCUCCAAACCAGUUCUUCUCUCUUGCGGUCGCACUAGUGUGGAAUUCUCGGGUGUCAAGG
B3: ENSMUSG00000028439.136|Fam219a (ssRNA)
RNA: GGGAGUUCUACAGUCCGACGAUCGCUUCGAUAUCCGCAUGCUAAACCAGUGCAUCUGUCUCUCUGCCUCAUCCCCACACCGCCCUGCCACCCCCAGUCUUCUGUCUAUUGGUUCCAGGCUGGAAGCAAGAGAUAAGGCUGGCCUCCUGUGCCCCAUUGCCAUUUCACCCUAGCUCAAAGUCCAGGAGCCAGGCUUCCAGAAAGGCUCUUCAAGAGCAAGCUUAAGGAAAUACAGUGAGCCAAGUGGCUGUAUGAUAUGGUAUGGUAUGGUAUGGUAUGGUAUGGUAUGGUAUGCACAUGUGUGCUCUUGCGGUCGCACUAGUGUGGAAUUCUCGGGUGUCAAGG
B4: ENSMUSG00000028439.151|Fam219a (ssRNA)
RNA: GGGAGUUCUACAGUCCGACGAUCGCUUCGAUAUCCGCAUGCUAAAGGCUGGCCUCCUGUGCCCCAUUGCCAUUUCACCCUAGCUCAAAGUCCAGGAGCCAGGCUUCCAGAAAGGCUCUUCAAGAGCAAGCUUAAGGAAAUACAGUGAGCCAAGUGGCUGUAUGAUAUGGUAUGGUAUGGUAUGGUAUGGUAUGGUAUGGUAUGCACAUGUGUGUGCAUGUGUGUGUGCCUGUGUGUGUGCGUGUGCGUGUGUGUAUGUGUGUGCGUGUGUGUGUGUGUGUGUUGUACCCGAGUGUGUGUUGAGCUCUUGCGGUCGCACUAGUGUGGAAUUCUCGGGUGUCAAGG
B5: ENSMUSG00000028439.149|Fam219a (ssRNA)
RNA: GGGAGUUCUACAGUCCGACGAUCGCUUCGAUAUCCGCAUGCUAGAAGCAAGAGAUAAGGCUGGCCUCCUGUGCCCCAUUGCCAUUUCACCCUAGCUCAAAGUCCAGGAGCCAGGCUUCCAGAAAGGCUCUUCAAGAGCAAGCUUAAGGAAAUACAGUGAGCCAAGUGGCUGUAUGAUAUGGUAUGGUAUGGUAUGGUAUGGUAUGGUAUGGUAUGCACAUGUGUGUGCAUGUGUGUGUGCCUGUGUGUGUGCGUGUGCGUGUGUGUAUGUGUGUGCGUGUGUGUGUGUGUGUGUUGUACCCGACUCUUGCGGUCGCACUAGUGUGGAAUUCUCGGGUGUCAAGG
B6: ENSMUSG00000028439.150|Fam219a (ssRNA)
RNA: GGGAGUUCUACAGUCCGACGAUCGCUUCGAUAUCCGCAUGCUAAGAGAUAAGGCUGGCCUCCUGUGCCCCAUUGCCAUUUCACCCUAGCUCAAAGUCCAGGAGCCAGGCUUCCAGAAAGGCUCUUCAAGAGCAAGCUUAAGGAAAUACAGUGAGCCAAGUGGCUGUAUGAUAUGGUAUGGUAUGGUAUGGUAUGGUAUGGUAUGGUAUGCACAUGUGUGUGCAUGUGUGUGUGCCUGUGUGUGUGCGUGUGCGUGUGUGUAUGUGUGUGCGUGUGUGUGUGUGUGUGUUGUACCCGAGUGUGUCUCUUGCGGUCGCACUAGUGUGGAAUUCUCGGGUGUCAAGG
B7: ENSMUSG00000028439.152|Fam219a (ssRNA)
RNA: GGGAGUUCUACAGUCCGACGAUCGCUUCGAUAUCCGCAUGCUAGGCCUCCUGUGCCCCAUUGCCAUUUCACCCUAGCUCAAAGUCCAGGAGCCAGGCUUCCAGAAAGGCUCUUCAAGAGCAAGCUUAAGGAAAUACAGUGAGCCAAGUGGCUGUAUGAUAUGGUAUGGUAUGGUAUGGUAUGGUAUGGUAUGGUAUGCACAUGUGUGUGCAUGUGUGUGUGCCUGUGUGUGUGCGUGUGCGUGUGUGUAUGUGUGUGCGUGUGUGUGUGUGUGUGUUGUACCCGAGUGUGUGUUGAGCCUAUCCUCUUGCGGUCGCACUAGUGUGGAAUUCUCGGGUGUCAAGG
B8: ENSMUSG00000028439.148|Fam219a|134:138;144:178;183:190;193:202;205:214;216:220;222:238;240:257 (ssRNA)
RNA: GGGAGUUCUACAGUCCGACGAUCGCUUCGAUAUCCGCAUGCUAAGGCUGGAAGCAAGAGAUAAGGCUGGCCUCCUGUGCCCCAUUGCCAUUUCACCCUAGCUCAAAGUCCAGGAGCCAGGCUUCCAGAAAGGCUCUUCAAGAGCAAGCUUAAGGAAAUACAGUGAGCCAAGUGGCUCAUACAUAUGCAUACCAUACCAUACCAUACCAUACCAUACCAUACCACAACACACACCAACACACACACCCACACACACACCCACACCCACACACAUACACACACCCACACACACACACACACAUGUCUCUUGCGGUCGCACUAGUGUGGAAUUCUCGGGUGUCAAGG
B9: ENSMUSG00000061578.707|Ksr2|13:17 (ssRNA)
RNA: GGGAGUUCUACAGUCCGACGAUCGCUUCGAUAUCCGCAUGCUACCUGUAGUCUCUACACACAUCUUCUUCUAAGACCACUAAUAACACCGCCUUUCUCCUUGAUCCGGGCCUCAGACCUCUUCAGAGAUUCUUUCUCUGAAUGUACGUGGGGGACUCCAACAGAUGUUGGGAGAAGACUCAAUAUGAGCAUACGGGGUCAUUGUUCAAUCCUGUAUCAAGACCUUGGAGUUGUCUAAGGCUGUGGGUUUUAAAUACCUGCUGCAGGCCUCCCAUCUCUGGCUCUUUGUUUCCACUCUGGCCCACUCUUGCGGUCGCACUAGUGUGGAAUUCUCGGGUGUCAAGG

These binders were tested against TDP-43 (Homo sapiens, UniProt Q13148 1-414) (assay: RNA Bind-n-Seq with designed 260-mer pool; 25 mM Tris-HCl, 150 mM KCl, 3 mM MgCl2, BSA (printed 500 mg/mL), 20 units/mL SUPERase IN; pH not stated; 500 nM RNA pool, 1 h, 4 C; TDP-43 5, 50, 500 nM; high values mean tight binding). Settings: protein: recombinant; tags: SBP (GST cleaved off with PreScission; pGEX-GST-SBP).
Summary of the method: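 Recombinant SBP-tagged TDP-43 at 5, 50 or 500 nM was captured on streptavidin beads, then incubated 1 h at 4 °C with 500 nM of an in vitro-transcribed 260-nt 3′ UTR oligo pool in 25 mM Tris-HCl, 150 mM KCl, 3 mM MgCl2, BSA and SUPERase IN. Bound RNA was washed, eluted with biotin, reverse transcribed, PCR-amplified and sequenced. Binding is R, each oligo's mapped-read-normalized abundance in the bound sample divided by its abundance in input. Duplicates used two independent protein batches.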

TDP-43, sequence (Q13148 whole entry): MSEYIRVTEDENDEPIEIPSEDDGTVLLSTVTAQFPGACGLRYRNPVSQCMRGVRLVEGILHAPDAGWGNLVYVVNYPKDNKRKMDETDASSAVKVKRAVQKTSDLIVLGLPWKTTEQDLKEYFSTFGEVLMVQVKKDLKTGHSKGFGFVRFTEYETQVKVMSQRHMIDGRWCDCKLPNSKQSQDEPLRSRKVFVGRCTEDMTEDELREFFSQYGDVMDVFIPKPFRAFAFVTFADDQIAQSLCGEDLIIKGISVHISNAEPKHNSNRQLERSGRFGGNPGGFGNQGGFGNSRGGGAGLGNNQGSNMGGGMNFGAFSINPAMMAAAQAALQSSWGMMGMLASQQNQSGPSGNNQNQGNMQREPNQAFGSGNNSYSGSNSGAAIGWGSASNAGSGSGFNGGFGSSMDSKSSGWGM

Row | Binder | binding signal
1 | B1 | 1 R (bound/input frequency ratio)
2 | B2 | 1.04 R (bound/input frequency ratio)
3 | B3 | 1.84 R (bound/input frequency ratio)
4 | B4 | 6.07 R (bound/input frequency ratio)
5 | B5 | 6.67 R (bound/input frequency ratio)
6 | B6 | 7.17 R (bound/input frequency ratio)
7 | B7 | 7.8 R (bound/input frequency ratio)
8 | B8 | 4.64 R (bound/input frequency ratio)
9 | B9 | 0.284 R (bound/input frequency ratio)
